Measurements published in ChEMBL document CHEMBL1157539, “Thousands of chemical starting points for antimalarial lead identification” (Nature, 2010).
In all, about 13,000 compounds were measured (“IFI”: median about 4, highest 2% from about 17 on). Only a selection was taken, and the highest values are over-represented in it overall.

Assay: GSK_TCMDC: Inhibition Frequency Index (IFI). The number of non-kinase HTS assays where a compound showed > 50 % inhibition, expressed as a percentage of the number of such assays in which the compound was tested
Format: functional
`Cc1cc([N+](=O)[O-])ccc1NC(=O)Nc1cccc(C(F)(F)F)c1` gave an IFI of 7.89%. `Cc1ccc(-n2c(Sc3ncnc4sccc34)nnc2N2CCCC2)cc1` showed an IFI of 6.06%. With `COC(=O)C(c1ccc(NC(=O)[C@H](CC(C)C)NC(=O)OC(C)(C)C)cc1)c1ccc(NC(=O)[C@H](CC(C)C)NC(=O)OC(C)(C)C)cc1` the IFI was 0%. For `CN1CCN(c2ccc(Nc3ncc([N+](=O)[O-])c(Nc4ccccc4O)n3)cc2)CC1`, the IFI was 6.99%. `COc1cc2nc(NCCc3cccc(Cl)c3)nc(NCc3ccccc3)c2cc1OC` showed an IFI of 17.1%. `CC1(C)C(=O)Nc2ccc3c(c21)CC1SC(=O)NN=C31` (stereo not drawn) gave an IFI of 2.22%. With `Cc1noc(C)c1-c1cccc(CNCc2cccc(-c3cccc(-c4nc5ccccc5[nH]4)c3)c2)c1` the IFI was 3.92%. `COc1cccc(NC(=O)Nc2ccc(C)c(-c3ccc(C(=O)Nc4ccncc4)cc3)c2)c1` gave an IFI of 26.8%. With `CC(C)N1CCN(C(CN2CCN(CCCOc3cccc(F)c3)CC2)c2ccc(F)cc2)CC1` (stereo not drawn) the IFI was 6.2%. Compound `COc1ccccc1-n1ccnc1SCC(=O)Nc1cccc(C(F)(F)F)c1` has an IFI of 5.93%. Work on `O=C(Nc1ccc(SC(F)(F)F)cc1)Nc1ccnc2ccccc12` yielded an IFI of 9.29%. With `Ic1cc(CNC2CCCCC2)ccc1OCc1cccc(COc2ccc(CNC3CCCCC3)cc2I)c1` the IFI was 10.1%. With `O=C(/C=C/c1ccc(C(F)(F)F)cc1)NCCCCCN1CCCN(C(=O)Nc2ccc(Cl)c(C(F)(F)F)c2)CC1` the IFI was 18.8%. In the case of `Cc1cccc(Nc2nc(N[C@@H]3CCCNC3)nc3cc[nH]c(=O)c23)c1`, the IFI is reported as 16.7%. Compound `COc1ccc(CCNC(C)Cc2ccc(C(=O)Nc3ccc(CC(C)NCCc4cccc(Cl)c4)cc3)cc2)cc1` (stereo not drawn) has an IFI of 9.86%. In the case of `CCCCCOc1ccc(C(O)C(CCC(CN2CCCCCC2)C(O)c2ccc(OCCCCC)cc2)CN2CCCCCC2)cc1` (stereo not drawn), the IFI is reported as 12.9%. In the case of `CS(=O)(=O)NCCCNCc1ccc(-c2ccc(-c3nc4cc(C(F)(F)F)ccc4[nH]3)cc2)cc1`, the IFI is reported as 5.94%. With `CCCOc1cc2c(cc1OCCC)C(C=Cc1ccc(Cl)cc1Cl)=NC(C)C2` (stereo not drawn) the IFI was 19%. Work on `CC(C)Oc1cc(-c2ccc(S(C)(=O)=O)cc2)nc(N(Cc2cccc(F)c2F)Cc2cccc(F)c2F)n1` yielded an IFI of 0%. Compound `Oc1ccc(CCNc2nc(NCCOc3ccccc3-c3ccccc3)nc(N3CCNCC3)n2)cc1` has an IFI of 20%. With `Cc1cccc(Nc2c(-c3cc(Br)ccc3O)nc3ncccn23)c1` the IFI was 8.7%. Work on `COc1ccc(CNC2Cc3ccccc3C2)cc1-c1ccc(OC)c(S(=O)(=O)NCCN2CCCC2)c1` yielded an IFI of 7.69%. With `CC(C)COc1ccc(Cl)cc1Cc1nc(-c2nc3ccc(CN4CCN(C)CC4)cc3[nH]2)co1` the IFI was 5.81%. In the case of `C[C@H](Cc1ccc(Oc2ccc(C[C@@H](C)NC[C@H](O)c3cccc(Cl)c3)cc2)cc1)NC[C@H](O)c1cccc(Cl)c1`, the IFI is reported as 20.8%. With `Cc1ccc(NC(=O)c2ccc(Cl)cc2)cc1-c1ccc(C(=O)Nc2ccncc2)cc1` the IFI was 15.5%. `O=C(Nc1ccc([N+](=O)[O-])cc1Cl)c1cc(Br)cc(Cc2ccccc2)c1O` gave an IFI of 16.2%. Compound `O=C(NC1CCN(Cc2ccc3c(c2)OCCO3)CC1)c1ccc(-c2cccc(C(F)(F)F)c2)s1` has an IFI of 22%. `Cc1cc(=O)[nH]c(-n2nc(C)cc2NC(=O)C(c2ccccc2)c2ccccc2)n1` gave an IFI of 10.4%. Work on `Fc1ccc2[nH]c(-c3cccc(-c4ccc(CNCc5ccccc5)cc4)c3)nc2c1` yielded an IFI of 8.57%. `O=C(Nc1ccc(SC(F)(F)F)cc1)Nc1ccc(Cl)c(Cl)c1` showed an IFI of 18.7%. Compound `CCn1c(-c2nonc2N)nc2c(-c3ccc(CO)o3)ncc(OCCCN)c21` has an IFI of 15.4%. For `COc1ccccc1C1CCN(C2CCC(NC(=O)/C=C/c3ccc(OC(F)(F)F)cc3)CC2)CC1` (stereo not drawn), the IFI was 11.7%. `Cn1c(N=C2NC3(c4ccccn4)NC(=Nc4nc5ccccc5n4C)NC3(c3ccccn3)N2)nc2ccccc21` (stereo not drawn) gave an IFI of 3.6%. Work on `CC(Cc1ccc(OCCN2CCN(c3cccc(C(F)(F)F)c3)CC2)cc1)NCC(O)c1cccc(C(F)(F)F)c1` (stereo not drawn) yielded an IFI of 10.8%. In the case of `CCN(CC)CCCN(CCCN(CC)CC)c1cc(C)nc(Nc2ccc3cc(Br)ccc3c2)n1`, the IFI is reported as 4.35%. With `CCCCCCN1CCCN(Cc2ccc(C(=O)Nc3ccc(CC)cc3)cc2)CC1` the IFI was 13.5%. For `COc1ccc(OCCCON2C(=N)N=C(N)NC2(C)C)cc1`, the IFI was 2.88%. `N=C1N=C(N)NC2(CCCCC2)N1OCCOc1ccc(Cc2ccccc2)cc1` showed an IFI of 27.6%. For `COc1ccc(C=NN=c2cc(C)[nH]c3ccc(C)cc23)c2ccccc12`, the IFI was 7.09%. In the case of `Cc1ccc(NC(=O)Nc2ccc(Cl)c(C(F)(F)F)c2)cc1-c1ccc(C(=O)Nc2ccncc2)cc1`, the IFI is reported as 18.3%. With `CCN(CC)CCCNC(=O)/C(=C/C=C/c1cc2cc(Cl)c(Cl)cc2[nH]1)OC` the IFI was 8.46%. `COc1cccc(-c2ccc3ccnc(N)c3c2)c1` showed an IFI of 7.87%. Work on `Cc1sc(NC(=O)c2ccc([N+](=O)[O-])cc2Cl)c(C(N)=O)c1C` yielded an IFI of 0.75%. `CCn1c(-c2nonc2N)nc2c(-c3cccc(NC(=O)Nc4cccc(C#N)c4)c3)ncc(OCCCN)c21` showed an IFI of 16.7%. With `COc1ccccc1-c1cccc(-c2cccc(NC(=O)c3ccc([N+](=O)[O-])o3)c2)n1` the IFI was 11.9%. `O=C(Cc1cccc(O)c1)Nc1ccc(-c2cccc(-c3nc4cc(C(F)(F)F)ccc4[nH]3)c2)cc1` gave an IFI of 8.93%. For `C=CCn1c(Sc2ccc(C#N)c([N+](=O)[O-])c2)nnc1-c1ccc(Cl)cc1`, the IFI was 4.23%. With `O=C(Nc1ccc(-c2nc3ccccc3[nH]2)cc1)c1ccc(N2CCCC2)c([N+](=O)[O-])c1` the IFI was 0.99%. `CN(C)c1cccc2c(S(=O)(=O)Nc3cccc(CCN4CCC(N5CCCCC5)CC4)c3)cccc12` showed an IFI of 18%. Work on `Cc1nc(Nc2ccc(F)cc2)nc(N2CCc3cc(O)ccc3C2C)c1C` (stereo not drawn) yielded an IFI of 8.63%. With `CN(C)Cc1ccc(-c2cc3c(-c4ccc(CN(C)C)cc4)ccnc3[nH]2)cc1` the IFI was 0%. With `CN(C)/C(=N/C(=N)Nc1ccc(Cl)cc1)NCCCCCCN/C(=N\C(=N)Nc1ccc(Cl)cc1)N(C)C` the IFI was 8.89%. `Cc1cccc2nc(-c3cccc(-c4ccc(NC(=O)C5CCCO5)cc4)c3)[nH]c12` (stereo not drawn) showed an IFI of 5.31%. For `CC(C)(C)c1ccc(-c2cc(C(=O)N[C@@H](CO)C(=O)O)on2)cc1.CC(C)(C)c1ccc(-c2nocc2C(=O)N[C@@H](CO)C(=O)O)cc1`, the IFI was 0%. With `COc1ccc(Cc2cccc(C(C(=O)NCc3cc(Cl)cc(Cl)c3)N3CCN(C)CC3)c2)cc1` (stereo not drawn) the IFI was 7.75%. In the case of `Cc1cc(OCCCNc2nc(NCCc3ccc(O)cc3)nc(N3CCNCC3)n2)c(Cl)c(C)c1Cl`, the IFI is reported as 18.5%. For `CC(C)COc1ccc(Cl)cc1Cc1ccc(-c2nc3cc(F)c(F)cc3[nH]2)o1`, the IFI was 13.7%. Compound `CSc1ccc2ccccc2c1CCNCCCCNCCc1c(SC)ccc2ccccc12` has an IFI of 17%. `O=C(Nc1cccc(C(F)(F)F)c1)c1cccc2nc(C(F)(F)F)[nH]c12` gave an IFI of 16.4%. In the case of `CCN(CC)CCCCCNc1c2ccc(Cl)cc2nc2ccc(OC)cc12`, the IFI is reported as 8.03%. Compound `O=C(NC1CCN(Cc2ccc3c(c2)OCCO3)CC1)c1ccc(-c2cccc(Cl)c2)s1` has an IFI of 15.2%. Compound `CC(C)(C)c1ccc(CN2CCC(NC(=O)c3ccc(-c4cccc(C(F)(F)F)c4)s3)CC2)cc1` has an IFI of 13%. In the case of `O=C(Nc1ccc(-c2cccc(-c3nc4cc(C(F)(F)F)ccc4[nH]3)c2)cc1)c1ccoc1`, the IFI is reported as 7.08%. Work on `O=C(Nc1ccc(C(=O)Nc2ccc(C3=NCCN3)cc2)cc1)Nc1ccc(C2=NCCN2)cc1` yielded an IFI of 5.84%. In the case of `CN(C)c1ccc(CN2CCC(CNC(=O)c3cc(-c4cccc(F)c4)cs3)C2)cc1` (stereo not drawn), the IFI is reported as 6.12%. Compound `Nc1ncc(-c2ccc(NC(=O)Nc3cc(C(F)(F)F)ccc3F)cc2)c(N)n1` has an IFI of 0%. Compound `CCCNCc1ccc(-c2ccc(CN(CCOC)C(=O)CCC(=O)c3ccc(OC)c(F)c3)cc2)nc1` has an IFI of 0.7%. `CO/C(=C\C=C\c1cc2cc(Cl)c(Cl)cc2[nH]1)C(=O)NCCCCN1CCN(c2ccccc2OC)CC1` showed an IFI of 19.1%. Work on `CC(C)Oc1ccc(CCCON2C(=N)N=C(N)NC2(C)C)cc1` yielded an IFI of 5.63%. `CC(C)c1ccc(S(=O)(=O)Nc2cccc(CCN3CCC(N4CCCCC4)CC3)c2)cc1` showed an IFI of 9.52%. In the case of `CCn1c(Sc2ccc([N+](=O)[O-])c(C#N)c2)nnc1-c1ccc(Cl)cc1`, the IFI is reported as 3.4%. Compound `CCCNCc1ccc(-c2ccc(CN(CC3CCCO3)C(=O)C3CC(=O)c4ccccc43)cc2)nc1` (stereo not drawn) has an IFI of 1.41%. `O=C(Nc1ccc(Cl)cc1)Nc1cccc(-c2cccc(-c3nc4cc(C(F)(F)F)ccc4[nH]3)c2)c1` gave an IFI of 9%. `CCOC(=O)c1ccc(NC(=O)Nc2ccc(-c3cccc(-c4nc5cccc(C)c5[nH]4)c3)cc2)cc1` gave an IFI of 7%. For `O=C(/C=C/c1ccc(Cl)cc1)NCCCCCN1CCCN(C(=O)Nc2ccc(Cl)c(C(F)(F)F)c2)CC1`, the IFI was 14.3%. `CCc1ccc(CN2CCC(CNC(=O)c3cc(-c4cccc(C(F)(F)F)c4)cs3)C2)cc1` (stereo not drawn) showed an IFI of 14%. `Cc1cc(=NN=Cc2cccc(Cl)c2)c2ccc(F)cc2[nH]1` showed an IFI of 1.49%. In the case of `O=C(/C=C/c1ccc(Cl)c(Cl)c1)NCCCCCCN1CCCN(C(=O)Nc2ccc(Cl)c(C(F)(F)F)c2)CC1`, the IFI is reported as 11.3%. For `c1ccc(CNCc2cccc(-c3ccc(-c4nc5ccccc5[nH]4)s3)c2)cc1`, the IFI was 3.92%. With `CNc1nc(Nc2ccccc2C)nc2ccccc12` the IFI was 2.21%. Compound `Nc1nc(N)c2c(ccc3c2ccn3Cc2ccc(Cl)cc2)n1` has an IFI of 13.2%. Work on `CC(=O)N1N=C(c2ccc(Cl)cc2)Sc2c1nc(-c1ccccc1)n2C(C)=O` yielded an IFI of 0%. Work on `O=C(O)c1cccnc1Sc1ccc(Cl)cc1` yielded an IFI of 0%. In the case of `N#Cc1cccc(Nc2nccc(NCC(O)c3ccccc3C(F)(F)F)n2)c1` (stereo not drawn), the IFI is reported as 19.2%. Work on `O=S(=O)(c1c(Cl)cc(Cl)cc1Cl)N1CCCCC(c2ccc(C(F)(F)F)cc2)=N1` yielded an IFI of 1.5%. With `COc1ccc2ccccc2c1CCCCN1CCN(CC(c2ccc(F)cc2)N2CCN(C3CCCC3)CC2)CC1` (stereo not drawn) the IFI was 12.8%. In the case of `CNCCNCc1cccc(-c2ccc(-c3nc4cc(C(F)(F)F)ccc4[nH]3)s2)c1`, the IFI is reported as 8%. With `CCOC(=O)C(NC(=O)c1ccc([N+](=O)[O-])o1)C(C)C` (stereo not drawn) the IFI was 1.41%.
